# Assay outcomes: PubChem, several laboratories
# Compounds with a hit are over-represented: about 1.8% of the library has one in this group of screens.
# Bfl-1 A1 inh = inhibitors of the anti-apoptotic protein A1, read as caspase activation. caspase activation, % (no concentration beside the values). MEF A1-2A-BIM cells, Caspase-Glo 3/7 luminescence, 3 h; percent of clofoctol response, vehicle zero. 330,000 tested, 0.066% active. AID 2462;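 active = over half of replicate activation scores above 10%, or exactly half above 10 with the replicate mean above 10; inconclusive = replicate mean below 10 yet half the replicates above 10; inactive = over half of replicates below 10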
# ARNT TACC3 PPI = ARNT/TACC3 interaction disruption; Q9Y6A5; AlphaScreen His-ARNT PAS-B/GST-TACC3 binding, luminescence; TACC3 fragment carries E629A point mutation; inhibition, % at 9.99 µM; 390,000 tested, 0.66% active;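 active = mean inhibition of replicates at least 50% and at least half of replicates each reaching 50%; inconclusive = half or more replicates reach 50% but mean below 50%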
# aDG glyco up = increases alpha dystroglycan glycosylation; Pro5-aDG cells, alpha-DG glycosylation AlphaScreen (IIH6); 0% Pro5, 100% B10-LARGE cell signal; activation, % at 10 µM; 360,000 tested, 0.22% active;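 active = activation of at least 8% versus controls, or a plate z-score of at least 8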;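 also: Pro5 are CHO cells carrying HIG-tagged alpha-DG that lacks glycosylation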
# AI-2 QS modul = modulates the Vibrio harveyi AI-2 quorum sensing system | Vibrio harveyi JMH597 AI-2 luminescence/OD600 ratio, 9 h; active compounds read low; strain lacks LuxN and CqsS sensors; 0 = neutral-control median | activity change, % at 7.5 µM | 300,000 tested, 0.4% active | AID 2094; in the data active = activity change below about -75%, passing the limit was not always enough; inconclusive = no clear call, values can overlap the other calls;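 also: luminescence divided by OD600 gain over 9 h not by final OD600 alone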
# Mot1-301 SUMO = inhibitors of SUMOylation pathway: yeast Mot1-301 growth rescue | 320,000 tested, 1% active | growth rescue, % at 18.8 µM | S. cerevisiae Mot1-301 growth rescue, ATP luminescence, 38.5C; percent above DMSO median, 100 means doubled;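 active = every valid replicate shows activation above 250% relative to neutral control wells; inactive = the rest, any valid replicate at or below 250%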
# JMH597 growth rt = retest: inhibitors of Vibrio harveyi JMH597 growth; OD600 absorbance, 9 h; lacks LuxN and CqsS sensors; 750 tested, 1% active; growth inhibition, % at 7.5 µM; shares compounds with AI-2 QS modul;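 active = every replicate shows growth inhibition above 50%; inconclusive = at least half, but not all, replicates pass that cutoff; inactive = fewer than half of replicates pass it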
# BB721 lum counter = retest counter-screen: BB721 constitutive quorum sensing luminescence decrease. shares compounds with AI-2 QS modul. Vibrio harveyi BB721 luminescence, 9 h. inhibition, % at 7.5 µM. 750 tested, 95% active. AID 2727;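 active = inhibition above about 80% in every replicate, not just on average, limit read from the data; inconclusive = at least half of replicates past the limit, but not all; inactive = fewer than half of replicates past the limit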
# BB721 growth rt = retest: inhibitors of Vibrio harveyi BB721 growth. shares compounds with AI-2 QS modul. OD600 absorbance, 9 h. growth inhibition, % at 7.5 µM. 750 tested, 3% active. AID 2728;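 active = every replicate shows growth inhibition above 50%; inconclusive = at least half but not all replicates above 50% inhibition; inactive = under half of replicates above 50% inhibition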
# JMH597 AI-2 mod = Vibrio harveyi AI-2 signaling luminescence modulation – JMH597 strain, confirmation. 750 tested, 97% active. Vibrio harveyi JMH597 AI-2 quorum sensing luminescence, 9 h; luxN and CqsS knockout, AI-2 only. inhibition, % at 7.5 µM. shares compounds with AI-2 QS modul;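 active = every replicate shows more than 75% inhibition of signal versus neutral control wells; inconclusive = half to three quarters of replicates exceed 75% inhibition; inactive = fewer than half of replicates exceed 75% inhibition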
# Numbers stand for hits; – = inactive; ? = inconclusive; · = no result shown.
SMILES,Bfl-1 A1 inh,ARNT TACC3 PPI,aDG glyco up,AI-2 QS modul,Mot1-301 SUMO,JMH597 growth rt,BB721 lum counter,BB721 growth rt,JMH597 AI-2 mod
Cc1ccc(CNC(=O)CCc2ccccc2)cc1,–,–,–,-81.0,–,–,92.5,–,93.9
CSc1ncccc1C(=O)OCC(=O)Nc1ccc(S(=O)(=O)N2CCCC2)cc1,–,–,–,-92,–,–,98,–,99
Cc1cccc(N(CC(=O)NC2CC3CCC2C3)S(=O)(=O)c2ccccc2)c1 (stereo unspecified),–,–,–,–,–,·,·,·,·
CCCCNC(=O)COC(=O)c1ccc(NS(=O)(=O)c2ccc3c(c2)OCCO3)cc1,–,–,–,-92,–,–,98,–,99
Cc1c(C(C)NC(=O)c2cc(COc3cccc4cnccc34)on2)cnn1C (stereo unspecified),–,–,–,-81.1,–,–,80.5,–,87.7
O=C(CCOc1ccccc1)Nc1cccc([N+](=O)[O-])c1,–,·,–,–,–,·,·,·,·
Clc1ccc(OCCn2cnc(Cl)c2Cl)cc1,–,–,–,-84,–,–,88,–,92
O=C(/C=C/c1ccco1)NCc1ccc(F)cc1,–,–,–,-85,–,–,94,–,96
CCC(C)(C)C1CCc2[nH]nc(C(=O)NCc3ccc(Cl)cc3)c2C1 (stereo unspecified),–,–,–,·,–,·,·,·,·
CCN(CC)C(=O)c1cccc(C)c1,–,–,–,–,–,·,·,·,·
O=C(Nc1ccc(Oc2ccccc2)cc1)C1CC1,–,–,–,-87.2,–,–,98.5,58.7,96.4
CCc1nnc(NC(=O)CSc2ccc(-c3cccs3)nn2)s1,–,–,–,-89,–,–,97,–,98
COc1ccc(CN=CC2=C(O)CC(C)(C)CC2=O)cc1,–,–,–,-80,–,–,88,–,92
O=C(/C=C/Sc1ccccc1)c1ccccc1,–,–,–,-91.7,–,–,98.2,–,97.9
COc1cc(/C=N/N2CCN(C3c4ccccc4-c4ccccc43)CC2)cc(OC)c1OC,–,–,–,–,–,·,·,·,·
CCCn1cnc2c(c1=O)c1nc3ccccc3nc1n2Cc1ccccc1OC,·,·,·,–,·,·,·,·,·
CCCCc1ccc(NC(=O)CC(C)=O)cc1,–,–,–,–,–,·,·,·,·
O=S(=O)(c1ccc2ccccc2c1)N1CCN(C(=S)Nc2ccccc2F)CC1,–,–,–,-97,–,–,100,–,100
Cn1cc([N+](=O)[O-])c(C(=O)Nc2nc(-c3ccc(Cl)cc3)cs2)n1,–,·,–,–,–,·,·,·,·
O=C(COc1ccc2c3c(c(=O)oc2c1)CCC3)NCc1ccccn1,–,–,–,–,–,·,·,·,·
CCc1nnc(NC(=O)CSc2ccc(-c3ccc(F)cc3)nn2)s1,–,·,·,-93,–,–,90,–,93
Cc1ccc(CNC(=O)Nc2cccc(C)c2)cc1,–,·,–,-89.8,–,–,99.0,–,99.0
COc1ccc(-c2cnc3c(c2)C(=O)N([C@@H](C)CO)C[C@@H](C)[C@H](CN(C)Cc2cccnc2)O3)cc1,·,–,·,·,·,·,·,·,·
CCOC(=O)Cc1nnc(NC(=O)c2ccccc2OCC)s1,–,–,–,–,–,·,·,·,·
C[C@H](CO)N1C[C@H](C)[C@H](CN(C)C(=O)NC2CCCCC2)OCCCC[C@H](C)Oc2ccc(NC(=O)CCC(F)(F)F)cc2C1=O,·,–,·,·,·,·,·,·,·
SMILES,Bfl-1 A1 inh,ARNT TACC3 PPI,aDG glyco up,AI-2 QS modul,Mot1-301 SUMO,JMH597 growth rt,BB721 lum counter,BB721 growth rt,JMH597 AI-2 mod
CCc1ccc(CCC(=O)Nc2ccc(C)c(C)c2)o1,–,–,–,-87,–,–,93,–,96
Cc1cccc(NC(=O)CCN2C(=O)c3ccccc3C2=O)c1,–,–,–,?,–,–,88,–,92
CCc1ccc(OCC(=O)Nc2ccc(S(=O)(=O)Nc3ccccn3)cc2)cc1,–,–,–,-85.0,–,–,89.0,–,96.5
OC(CNCc1ccncc1)c1ccccc1 (stereo unspecified),–,–,–,–,–,·,·,·,·
CCOc1ccc(NC(=O)CSc2nnc(-c3ccccn3)n2N)cc1,–,–,–,–,–,·,·,·,·
C/C(=N\NC(=S)Nc1ccccc1C)c1cc2ccccc2o1,–,–,–,–,–,·,·,·,·
Oc1ccc(Cl)cc1CNc1cnc2ccccc2c1,–,–,–,-97,–,–,99,–,100
FC(F)(F)c1cccc(-c2nn[nH]n2)c1,–,–,–,–,–,·,·,·,·
Cc1c(-c2csc(N)n2)c2ccccc2n1C,–,–,–,–,–,·,·,·,·
Cc1cc(O)cc2c1C(c1ccc(F)cc1)CC1(CC(C)(C)NC(=S)N1)O2 (stereo unspecified),–,–,–,–,–,·,·,·,·
O=C(COC(=O)Cc1ccc2c(c1)OCCO2)Nc1ccc(S(=O)(=O)N2CCCC2)cc1,–,–,–,-92,–,–,96,–,97
CC(C)c1ccc(CNC(=O)CCc2ccccc2)cc1,–,–,–,-88.8,–,–,95.8,–,97.2
COc1ccc2c(c1)N(C)C(=O)CC(c1ccccc1)=N2,–,–,–,–,–,·,·,·,·
Cc1ccc2c(c1)cc1c(=O)n(CC(=O)N(C)c3ccccc3)nc(C)n12,–,–,–,–,–,·,·,·,·
Clc1cccc(CSc2ccc(-c3cccnc3)nn2)c1,–,–,–,-91.3,–,–,97.2,–,98.0
CCc1ccc(CNc2ccc3c(c2)ncn3C)cc1,·,–,–,-91,·,–,96,–,98
C=C(C)C(=O)Nc1cccc(C2=NOC3(C2)C[C@@H](C(N)=O)N(C(=O)/C=C/CC)C3)c1 (stereo partly specified),–,–,–,–,–,·,·,·,·
COc1ccc(C(=O)Cn2nnc(-c3ccccc3F)n2)cc1,–,–,–,-86,–,–,95,–,97
O=C(Nc1ccc(S(=O)(=O)N2CCCC2)cc1)C1CCCCC1,–,·,–,-83,–,–,93,–,96
CCCCc1nnc(NC(=O)Cn2cnc3ccccc3c2=O)s1,–,–,–,-95,·,–,99,–,99
Cc1cc(N/N=C/c2c(O)ccc3ccccc23)nc(-c2ccccc2O)n1,–,–,–,–,–,·,·,·,·
Cc1cc(NC(=O)CN2C(=O)c3ccccc3C2=O)no1,–,–,–,?,–,–,84,–,87
CCCCCc1nnc(NC(=O)Cn2cnc3ccccc3c2=O)s1,–,–,–,-94,–,–,98,–,99
CC(C)C1Nc2ccc(C(=O)N3CCN(c4ccccn4)CC3)cc2NC1=O (stereo unspecified),–,–,–,–,–,·,·,·,·
Cc1ccc(OCCC(=O)Nc2ccc(F)c(Cl)c2)cc1,–,–,–,-78,–,–,–,–,?
